A short description of assay [1]: Cell Viability - LYMP2-017 (AID 972). Further: on the % scale 0 is the no-effect control and ±100 the full control effect; nearly all actives have a fitted effect of over 55% in size. The procedure, abridged:
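LYMP2-017 human lymphoblastoid cells (2500/well) settled 5 hr at 37 C, then exposed to compound 24 hr at 37 C in complete medium. Viability taken as intracellular ATP by CellTiter-Glo luminescence after 30 min at RT; AC50 from Hill fits.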

The nature of assay [2]: Cell Viability - LYMP2-021 (AID 974).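 Further: compound exposure lasts 24 hours at 37 °C; on the % scale 0 is the no-effect control and ±100 the full control effect; nearly all actives have a fitted effect of over 55% in size.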 The procedure, abridged: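 Human lymphoblastoid LYMP2-021 cells, 2500/well in complete medium, treated 24 hours at 37 C. Intracellular ATP by CellTiter-Glo luminescence (30 min, RT); AC50 from Hill fits of concentration-response.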
Assay [3] can be described thus: Cell Viability - LYMP2-023 (AID 975).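 Further: cellular ATP measured by luciferase luminescence as viability proxy; plate controls were DMSO only for no effect and 92 µM tetraoctylammonium bromide control for full effect; nearly all actives have a fitted effect of over 55% in size.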 In outline:
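LYMP2-023 human lymphoblastoid cells, 2500/well, preincubated 5 hr at 37 C, then compound-treated 24 hr at 37 C in complete medium. CellTiter-Glo luminescence (ATP) after 30 min at room temperature; AC50 from Hill-equation fits; tetraoctylammonium bromide positive control.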

A short description of assay [4]: Cell Viability - LYMP2-025 (AID 976).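 Further: plate controls were DMSO only for no effect and tetraoctylammonium bromide control for full effect.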 In outline: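 Human lymphoblastoid LYMP2-025 cells, 2500/well, exposed 24 h at 37 C in complete medium in 1536-well qHTS. Viability as cellular ATP by CellTiter-Glo luminescence; AC50 from Hill fits of concentration-response data.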
A short description of assay [5]: Cell Viability - LYMP2-006 (AID 978). Further: on the % scale 0 is the no-effect control and ±100 the full control effect; nearly all actives have a fitted effect of over 60% in size. The procedure, abridged: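 Concentration-dependent loss of intracellular ATP in a human lymphoblastoid line after 24 hr treatment at 37 C was measured by CellTiter-Glo luminescence, with AC50 values obtained from standard Hill-equation modelling.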
The nature of assay [6]: Cell Viability - LYMP2-008 (AID 980). Further: on the % scale 0 is the no-effect control and ±100 the full control effect; nearly all actives have a fitted effect of over 60% in size. The procedure, abridged:
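LYMP2-008 lymphoblastoid cells (2500/well) plated 5 h, then treated 24 h at 37 C in complete medium. Viability read as intracellular ATP by CellTiter-Glo luminescence after 30 min at room temperature; AC50 from Hill fits.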

Assay [7] is described as follows: Cell Viability - LYMP2-010 (AID 981). Further: on the % scale 0 is the no-effect control and ±100 the full control effect; nearly all actives have a fitted effect of over 55% in size. The procedure, abridged:
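Human lymphoblastoid LYMP2-010 cells (2500/well) treated 24 h at 37 C in complete medium; viability read as intracellular ATP by CellTiter-Glo luminescence. AC50 from Hill fits of concentration-response data; tetraoctylammonium bromide positive control.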

The nature of assay [8]: Cell Viability - LYMP2-012 (AID 982).
A short description of assay [9]: Cell Viability - LYMP2-014 (AID 983).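 Further: plate controls were DMSO only for no effect and 92 µM tetraoctylammonium bromide for full effect; nearly all actives have a fitted effect of over 50% in size.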 The procedure, abridged:
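LYMP2-014 human lymphoblastoid cells, 2500/well, treated 24 h at 37 C in complete medium; viability by CellTiter-Glo ATP luminescence after 30 min at room temperature. AC50 from Hill fits of qHTS concentration-response; tetraoctylammonium bromide positive control.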

Assay [10] is described as follows: Cell Viability - LYMP2-016 (AID 984). In outline:
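Acute toxicity in a Coriell human lymphoblastoid line is scored as loss of intracellular ATP over 24 h of treatment in complete medium. CellTiter-Glo signal is fitted across concentrations with the Hill equation to give AC50.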

The nature of assay [11]: Cell Viability - LYMP2-018 (AID 985).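 Further: compound exposure lasted 24 hr at 37 °C; plate controls were DMSO only for no effect and tetraoctylammonium bromide at 92 µM for full effect; nearly all actives have a fitted effect of over 50% in size.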 The procedure, abridged: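 Human lymphoblastoid LYMP2-018 cells, 2500/well, settled 5 hr at 37 C then exposed to compound 24 hr at 37 C; intracellular ATP measured by CellTiter-Glo luminescence. AC50 from Hill-equation concentration-response fits.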
A short description of assay [12]: Cell Viability - LYMP2-020 (AID 986). In outline: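 Human lymphoblastoid LYMP2-020 cells (2500/well) preincubated 5 h at 37 C, then treated 24 h at 37 C. Viability measured as intracellular ATP by CellTiter-Glo luminescence after 30 min at room temperature; AC50 from Hill fits.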
Assay [13] can be described thus: Cell Viability - LYMP2-026 (AID 989). Further: on the % scale 0 is the no-effect control and ±100 the full control effect; nearly all actives have a fitted effect of over 50% in size. The procedure, abridged:
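Human lymphoblastoid LYMP2-026 cells, 2500/well, exposed to compound 24 h at 37 C in complete medium. Viability as intracellular ATP by CellTiter-Glo luminescence; AC50 from Hill fits of qHTS concentration-response.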

Assay [14] in a line: Cell Viability - LYMP1-002 - Assay at 24 hr (AID 993). Further: on the % scale 0 is the no-effect control and ±100 the full control effect. The procedure, abridged: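 Human lymphoblastoid LYMP1-002 cells (2500/well) treated 24 h at 37 °C; viability as intracellular ATP by CellTiter-Glo luminescence. Tetraoctylammonium bromide as positive control; AC50 from Hill-equation fits of qHTS concentration-response.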
Assay [15] can be described thus: Cell Viability - LYMP1-002 - Assay at 40 hr (AID 994).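 Further: 0% = DMSO only and full inhibition = 92 µM tetraoctylammonium bromide; nearly all actives have a fitted effect of over 60% in size.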 The procedure, abridged: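 LYMP1-002 human lymphoblastoid cells (2500/well, complete medium) were treated with compounds for 40 hr at 37 C. Intracellular ATP was measured by CellTiter-Glo luminescence, and AC50 values came from Hill-equation fits of concentration-response data; tetraoctylammonium bromide was the positive control.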

A short description of assay [16]: qHTS Assay for Lipid Storage Modulators (AID 1519; calls by dose curve; on activity change, negative = inhibition: on the % scale 0 is the no-effect control and ±100 the full control effect). The following applies: Drosophila S3 cells, BODIPY lipid droplet/cell ratio, laser cytometry, cells loaded with oleic acid. In outline: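 Cells seeded at 5,000 per well were treated with compounds over a concentration series and loaded with oleic acid (400 uM, as added). Lipid droplet fluorescence (488 nm excitation, 500-530 nm channel) was read by laser-scanning cytometry and normalized to 20 uM Triacsin C.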

Setting [17] is: measured here: cell count channel max response.
Where [18] appears, read: measured here: lipid channel max response.

Inconclusive results are not listed. Activity calls are given as the source filed them. Unless noted, the call rests on the fitted dose curve; in most records, active means well fitted cell-killing curve with a large enough effect; inconclusive means small, poorly fitted or top-dose-only effect; inactive means flat fitted curve, though single readings scatter.

For `Cc1ncc([N+](=O)[O-])n1CCO`, the Potency entry in assay [1], in assay [2], in [3], in assay [4], in assay [5] and in [6] was “inactive” throughout. For the same molecule, the Potency result in assay [7], in assay [8], in assay [9], in [10], in assay [11] and in assay [12] was “inactive” throughout. For the same molecule, the Potency result in assay [13], in assay [14] and in [15] was “inactive” throughout. In addition, the activity change, negative = inhibition in assay [16] (at 57.5 µM (top of the series)) was 8.03% (inactive). In addition, the max response in assay [16] (setting [17]) is 17.2%; in assay [16] (setting [18]), 27.3%.
Take `NC(N)=NC(N)=NCCc1ccccc1`: the Potency result in assay [1], in [2], in assay [3], in assay [4], in [5] and in [6] was “inactive” in each case. Also, the Potency result in assay [7], in assay [8], in assay [9], in assay [10], in [11] and in assay [13] was “inactive” throughout. Also, the Potency result in assay [14] and in [15] was “inactive” in each case. For the same molecule, the activity change, negative = inhibition in assay [16] (at 25.7 µM (top of the series)) is -0.801% (inactive). In addition, the max response was 4.96% in [16] (setting [17]) and 5.89% in assay [16] (setting [18]).
`O=C(N[C@H](CO)[C@H](O)c1ccc([N+](=O)[O-])cc1)C(Cl)Cl`: the Potency entry in assay [1], in assay [2], in assay [3], in assay [4], in [5] and in [6] was “inactive” throughout. Moreover, the Potency entry in assay [7], in assay [8], in [9], in [10], in assay [11] and in [12] was “inactive” throughout. Further, the Potency entry in assay [13], in [14] and in assay [15] was “inactive” in each case. In addition, the activity change, negative = inhibition in [16] (at 57.5 µM (top of the series)) is 4.84% (inactive). Moreover, the max response in [16] (setting [17]) is -11.7%; in [16] (setting [18]), -6.22%.
For `CC[C@H](C)C(=O)O[C@H]1C[C@@H](C)C=C2C=C[C@H](C)[C@H](CC[C@@H]3C[C@@H](O)CC(=O)O3)[C@H]21`, the Potency entry in assay [1], in assay [2], in assay [3], in assay [4], in assay [6] and in assay [8] was “inactive” in each case. Also, the Potency entry in [9], in assay [10], in assay [11], in assay [13] and in [14] was “inactive” each time.
